Keap1 Nrf2 FP: Keap1-Nrf2 protein-protein interaction inhibitors, primary screen, biochemical, fluorescence polarization, single point. Kelch-like ECH-associated protein 1 (Homo sapiens), Q14145. Keap1 Kelch-Nrf2 peptide fluorescence polarization, 1536-well. inhibition, % at 9.4 µM. 340,000 tested, 0.15% active; in the data active = inhibition above about 12%;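 also: human Keap1 Kelch domain with fluorescein labeled Nrf2 9mer peptide probe; 0% = neutral control wells and 100% = peptide positive control; higher means more block of Keap1 binding to Nrf2 peptide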
Target sequence (Q14145 whole entry, looked up, the tested form may be a part): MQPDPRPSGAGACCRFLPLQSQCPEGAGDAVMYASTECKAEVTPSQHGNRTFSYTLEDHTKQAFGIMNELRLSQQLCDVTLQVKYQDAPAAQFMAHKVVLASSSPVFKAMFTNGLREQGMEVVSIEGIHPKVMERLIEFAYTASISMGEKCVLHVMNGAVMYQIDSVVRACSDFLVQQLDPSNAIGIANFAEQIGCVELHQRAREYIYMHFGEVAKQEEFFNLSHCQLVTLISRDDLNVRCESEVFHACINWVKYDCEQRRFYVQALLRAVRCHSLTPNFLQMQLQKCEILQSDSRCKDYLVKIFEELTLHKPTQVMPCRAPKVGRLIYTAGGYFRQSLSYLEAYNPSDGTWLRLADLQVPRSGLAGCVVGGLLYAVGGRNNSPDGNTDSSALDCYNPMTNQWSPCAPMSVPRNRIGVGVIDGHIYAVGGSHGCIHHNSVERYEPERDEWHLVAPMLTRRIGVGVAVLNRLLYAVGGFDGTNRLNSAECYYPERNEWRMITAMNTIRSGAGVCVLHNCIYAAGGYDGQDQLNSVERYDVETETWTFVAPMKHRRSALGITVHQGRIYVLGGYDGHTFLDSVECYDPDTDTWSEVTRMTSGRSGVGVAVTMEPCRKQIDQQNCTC
RTF Ca sens inh: cardiac RTF calcium sensitivity inhibitors, primary screen, biochemical, IANBD-TnC fluorescence, EC70 calcium; inhibition, % at 7.15 µM; IANBD-labeled cardiac RTF, Ca2+ fluorescence; Troponin I, cardiac muscle (Homo sapiens) + Troponin T, cardiac muscle (Homo sapiens) + …; AID 493244, 2011; 340,000 tested, 0.12% active;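 active = inhibition above the mean inhibition of all tested compounds plus 3 SD, cut at about 17% in these data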;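 also: assay run at fixed EC70 calcium of 1.6 mM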
cardiac RTF act: cardiac RTF calcium sensitivity activators, primary screen, biochemical, IANBD-TnC fluorescence, EC20 calcium | AID 493008, 2010 | activation, % at 7.2 µM | 340,000 tested, 0.24% active | IANBD-labeled TnC RTF fluorescence at EC20 calcium; 0% EC20 calcium, 100% full calcium;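 active = activation above the mean over all tested compounds plus 3 SD, cut at about 30% in these data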;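 also: rise in fluorescence read as greater calcium sensitivity of cardiac thin filaments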
LANA DNA inh: inhibitors of KSHV C-LANA binding to DNA, primary screen, biochemical, fluorescence polarization, FAM-LBS DNA, MBP-C-LANA, single point; 340,000 tested, 0.078% active; Kaposi's sarcoma herpesvirus LANA C-terminal domain (residues 932-1162) DNA binding; inhibition, % at 9 µM;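 active = highest replicate inhibition at or above 60% at 9 µM, even if other replicates fall short; inactive = all replicates below 60% inhibition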;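 also: 0% = neutral control wells and 100% = 4 µM acridine orange control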
RTF inh confirm: cardiac RTF calcium sensitivity inhibitors, confirmation, biochemical, fluorescence readout | AID 504635, 2011 | 360 tested, 8% active | inhibition, % at 7.15 µM | reconstituted cardiac thin filaments | shares compounds with RTF Ca sens inh; in the data active = inhibition above about 18%
DNA intercal 2: DNA intercalator detection, dose response, counter-screen for C-LANA DNA-binding inhibitor project, biochemical, dry powder. shares compounds with LANA DNA inh. Acridine orange-DNA displacement, fluorescence polarization. AC50, µM (highest dose often 35 µM), inactives show at the highest dose activity change, negative = inhibition. 20 tested, under 10 active;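 active = signal drop with an AC50 no more than ten times the top valid dose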
Keap1 TSA: Keap1 Kelch domain binders by thermal stabilisation, dose response, biophysical, thermal shift, RT-PCR instrument, cherry-pick; max delta Tm, degrees C; 400 tested, 8% active; shares compounds with Keap1 Nrf2 FP; delta Tm; stronger effect = higher value; in the data active = max delta Tm above about 0.48 degrees C
Dye-only ctr: Sypro Orange dye melt without protein, dose response, artefact control for Keap1-Nrf2 interaction inhibitor project, biochemical, thermal shift counterscreen, cherry-pick | shares compounds with Keap1 Nrf2 FP | Sypro Orange dye-only thermal melt, no protein, delta Tm; top dose 26 µM | delta Tm, degrees C (concentration not given with the values) | 140 tested, under 10 active;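 active = at highest dose tested, delta Tm positive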
* hit, by the source's call; ! = not confirmed by another sample. The list is not random: actives were taken first. Their share in the collection is about 0.5%.

How did CC(=O)c1ccc2c(c1)C1C=CCC1C(C(=O)O)N2 (stereo unspecified) do in these assays?
Keap1 Nrf2 FP: 21*; LANA DNA inh: 114*; DNA intercal 2: 2%; Keap1 TSA: 2.1*; Dye-only ctr: -33

How did CN1CCC2(CC1)C1CN(C)CC=C1C(C#N)=C(N)C2(C#N)C#N (stereo unspecified) do in these assays?
Keap1 Nrf2 FP: 14*!; RTF Ca sens inh: -44; cardiac RTF act: 37*; LANA DNA inh: 40; Keap1 TSA: -0.14

What do the screens show for `COc1ccc(C2N3CC4(C)CN2CC(C)(C3)C4O)cc1` (stereo unspecified)?
Keap1 Nrf2 FP: 20*; RTF Ca sens inh: 4; cardiac RTF act: 4; LANA DNA inh: 2; Keap1 TSA: -0.16

Results for COc1ccc(CN2C(=O)c3cccc4cccc2c34)cc1F ?
Keap1 Nrf2 FP: -4; RTF Ca sens inh: 3; cardiac RTF act: -1; LANA DNA inh: 1

Results for O=C(O)c1cccc(-n2cccc2/C=C2/NC(=O)N(c3ccc(Cl)cc3)C2=O)c1 ?
Keap1 Nrf2 FP: 19*; RTF Ca sens inh: 75*; cardiac RTF act: -46; LANA DNA inh: 110*; RTF inh confirm: 55*; Keap1 TSA: 0.46

What do the screens show for `CC(OC(=O)c1ccc([N+](=O)[O-])o1)C(=O)NC1CCCCC1C` (stereo unspecified)?
Keap1 Nrf2 FP: 21*; RTF Ca sens inh: 2; cardiac RTF act: 6; LANA DNA inh: 10; Keap1 TSA: -0.07

Results for CCOc1ccccc1C1C(C#N)=C(N)Oc2n[nH]c(CC)c21 (stereo unspecified) ?
Keap1 Nrf2 FP: 1; RTF Ca sens inh: -13; cardiac RTF act: 5; LANA DNA inh: 0

Results for CC(Cl)C(=O)NNC(=O)CNS(=O)(=O)c1ccccc1 (stereo unspecified) ?
Keap1 Nrf2 FP: 4; RTF Ca sens inh: -1; cardiac RTF act: 2; LANA DNA inh: 1

What do the screens show for `Cn1ccnc1SCC(=O)c1cc2ccccc2o1`?
Keap1 Nrf2 FP: -3; RTF Ca sens inh: -11; cardiac RTF act: 0; LANA DNA inh: -3

What do the screens show for `c1ccc(C2CCC(N3CCNCC3)CC2)cc1` (stereo unspecified)?
Keap1 Nrf2 FP: -1; RTF Ca sens inh: -4; cardiac RTF act: 3; LANA DNA inh: -1

Results for COc1cccc(C2=CC(c3ccc(OC)c(OC)c3OC)n3nnnc3N2)c1 (stereo unspecified) ?
Keap1 Nrf2 FP: 1; RTF Ca sens inh: -3; cardiac RTF act: -5; LANA DNA inh: -1

Results for O=C(N=Nc1c(O)[nH]c2ccccc12)Nc1ccccc1 ?
Keap1 Nrf2 FP: -6; RTF Ca sens inh: -6; cardiac RTF act: 0; LANA DNA inh: -2

What do the screens show for `CN1C=CC=C/C1=C1/N=C(c2ccccc2)OC1=O`?
Keap1 Nrf2 FP: -1; RTF Ca sens inh: 0; cardiac RTF act: 10; LANA DNA inh: 0

How did CN(C)CCNC(=O)c1c(NC(=O)c2ccccc2)sc2c1CCCC2 do in these assays?
Keap1 Nrf2 FP: 17*; RTF Ca sens inh: -4; cardiac RTF act: 5; Keap1 TSA: -0.15

What do the screens show for `CCn1nc(-c2ccccc2)c2nc3ccccc3nc21`?
Keap1 Nrf2 FP: 42*; RTF Ca sens inh: -90; cardiac RTF act: 50*; LANA DNA inh: 74; Keap1 TSA: -0.07; Dye-only ctr: -28

How did COc1ccc(-c2cc(C(=O)OC3CCOC3=O)c3ccccc3n2)cc1 (stereo unspecified) do in these assays?
Keap1 Nrf2 FP: -2; RTF Ca sens inh: -1; cardiac RTF act: -2; LANA DNA inh: 1

What do the screens show for `Cc1n[nH]c(C)c1N1C(=O)c2cccc3c(N4CCCCCC4)ccc(c23)C1=O`?
Keap1 Nrf2 FP: 16*; RTF Ca sens inh: -391; cardiac RTF act: 317*; LANA DNA inh: 42; Keap1 TSA: -0.13

How did CCc1ccc(Nc2n[n+](-c3ccccc3)c(-c3ccc(OCc4ccccc4)cc3)s2)cc1 do in these assays?
Keap1 Nrf2 FP: -6; RTF Ca sens inh: -4; cardiac RTF act: 2; LANA DNA inh: 4

What do the screens show for `CCOC(=O)N1C2=NC(C(=O)OC)=C(C(=O)OC)[C@@H]3N(C)c4ccc(OC)cc4[C@]23C[C@H]1C(=O)OC`?
Keap1 Nrf2 FP: -2; RTF Ca sens inh: 1; cardiac RTF act: -5; LANA DNA inh: 1

How did CC(C)(C)c1ccccc1NC(=O)NC1CCN(Cc2c(F)cccc2Cl)CC1 do in these assays?
Keap1 Nrf2 FP: 21*; LANA DNA inh: 10; Keap1 TSA: -0.17

Results for CC1(C)[C@@H](O[C@H]2O[C@H](C(=O)O)[C@@H](O)[C@H](O)[C@H]2O[C@@H]2O[C@H](C(=O)O)[C@@H](O)[C@H](O)[C@H]2O)CC[C@]2(C)[C@H]3C(=O)C=C4[C@@H]5C[C@@](C)(C(=O)O)CC[C@]5(C)CC[C@@]4(C)[C@]3(C)CC[C@@H]12 ?
DNA intercal 2: -5%

What do the screens show for `O=C(O)C1Nc2c(O)cc(Cl)c([N+](=O)[O-])c2C2C=CCC12` (stereo unspecified)?
Keap1 Nrf2 FP: 42*; RTF Ca sens inh: 86*; cardiac RTF act: -37; LANA DNA inh: 120*; RTF inh confirm: 36*; DNA intercal 2: 5%; Keap1 TSA: 0.92*

How did O=C(/C=C\c1ccccc1OC(=O)c1ccccc1F)c1cc2ccccc2o1 do in these assays?
Keap1 Nrf2 FP: -3; RTF Ca sens inh: 6; cardiac RTF act: -5; LANA DNA inh: 2

Results for Nc1c(C(=O)Nc2ccccc2F)sc2nc(Cc3ccccc3)cc(C(F)(F)F)c12 ?
Keap1 Nrf2 FP: 33*; RTF Ca sens inh: -8; cardiac RTF act: 49*; LANA DNA inh: 44; DNA intercal 2: 19µM*; Keap1 TSA: -0.2

Screens (PubChem BioAssay)
